Assay outcomes as filed in PubChem.
IL-1B inflam inh = inhibitors of inflammasome signaling (IL-1 beta secretion). THP-1 LPS/ATP IL-1B secretion, AlphaLISA, 16 h; stronger effect = lower value. activity change, % at 57.5 µM. 360,000 tested, 4.7% active; in the data active = activity change below about -50%; inconclusive = mostly about -30% to -49%
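THP-1 cells pretreated 1 hr with compounds (up to 57.5 uM final), then stimulated with LPS (250 ng/mL final) plus ATP (1.25 mM final); secreted IL-1B measured by AlphaLISA after 16 hr, decreased signal indicating inhibition.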
DT40 TDP1 CPT = DT40-hTDP1 cell growth loss with CPT. chicken DT40 Tdp1-/-;hTDP1 cells + 20 nM CPT, ATP luminescence, 48 h. Potency, µM (highest dose often 46.2 µM), inactives show at the top dose activity change, negative = growth inhibition, most hits filed as inhibitors. 420,000 tested, 12% active. AID 686979; note: potency is the fitted concentration of half-maximal effect; nearly all actives have a fitted effect of over 55% in size
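Cell growth measured by CellTiter-Glo luminescence after a minimum 48 h, 37 C compound exposure with 20 nM CPT in Tdp1-knockout DT40 cells stably expressing hTDP1, seeded 400/well; qHTS titration format.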
HT1080NT lethal = kills 2HG-producing HT-1080-NT fibrosarcoma cells; HT-1080-NT fibrosarcoma viability, CellTiter-Glo ATP luminescence, 48 h; Potency, µM (top dose mostly 46.1 µM), for inactives: at the highest dose activity, negative = less viability, actives largely listed as cytotoxic; 360,000 tested, 1.6% active; AID 686970;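 note: NT is the 2HG producing partner of a matched IDH1 knockdown line; potency is the fitted concentration of half-maximal effect; 0% = DMSO-treated cells and -100% = media-only wells without cells; nearly all actives have a fitted effect of over 55% in size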
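Read-out is CellTiter-Glo luminescence after 10 minutes at room temperature, following 48 hours' compound treatment of HT-1080-NT cells (750 cells/well, RPMI, 5% FBS, 37 degrees C).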
DT40 TDP1 no CPT = qHTS for Inhibitors of human tyrosyl-DNA phosphodiesterase 1 (TDP1): qHTS in cells in absence of CPT; DT40 Tdp1-/- hTDP1 cells, no CPT, ATP luminescence, 48 h; 420,000 tested, 15% active; Potency, µM (titrated, usually from 46.2 µM), without a hit: at the top dose activity change, negative = growth inhibition, hits mostly inhibitors; AID 686978, 2013; note: potency is the fitted concentration of half-maximal effect; nearly all actives have a fitted effect of over 55% in size
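Growth of hTDP1-complemented DT40 Tdp1-knockout cells is measured by ATP luminescence after at least 48 hr compound exposure at 37 °C, with DMSO substituting for the 20 nM CPT used in the parallel screen.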
uPA generation = cell surface uPA generation inhibition; cell surface uPA generation assay, qHTS; Potency, µM (highest dose often 38.3 µM), without a hit: at the highest dose activity change, negative = inhibition, actives largely listed as inhibitors; 330,000 tested, 0.31% active; AID 540303; active = well fitted inhibition curve with a large enough effect; inconclusive = small, poorly fitted or top-dose-only effect; inactive = no such curve, though single readings can be large or run the other way; tested in mouse RAW 264.7 cells; note: potency is the fitted concentration of half-maximal effect; nearly all actives have a fitted effect of over 55% in size
HT1080 IDH1KD tx = toxicity to HT-1080 IDH1 knockdown cells (counter line). HT-1080 IDH1 knockdown viability, ATP luminescence, 48 h. Potency, µM (titrated, usually from 46.1 µM), inactives show top-dose activity, negative = toxicity, most hits filed as cytotoxic. 360,000 tested, 2% active. AID 686971;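 note: potency is the fitted concentration of half-maximal effect; 0% = DMSO wells and -100% = cell-free medium wells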
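Luminescent ATP read-out (CellTiter-Glo, 10 min at room temperature) after 48 h compound exposure at 37 °C gave viability of IDH1-knockdown HT-1080 cells. Activity was normalised to DMSO and cell-free wells, then fitted as concentration-response curves.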
An asterisk follows results filed as active; ? = inconclusive; . = no result given. Most compounds without a hit are left out; they make up all but 19% or so of the library. Unless noted, calls come from the whole dose curve; as a rule, active = well fitted curve in the direction sought with a large enough effect; inconclusive = small, poorly fitted or top-dose-only effect, or another doubt; inactive = no such curve, though single readings can be large; an effect the other way counts as inactive or inconclusive. Unless noted, % is set by controls: 0 for no effect and ±100 for the full control effect.

SMILES	IL-1B inflam inh	DT40 TDP1 CPT	HT1080NT lethal	DT40 TDP1 no CPT	uPA generation	HT1080 IDH1KD tx
CC(C)(C)c1cc[n+](C2=C([O-])c3ccccc3C(=O)/C2=N\S(=O)(=O)c2ccccc2)cc1	.	?	?	23.1µM*	1.6%	20.6µM*
O=C(CSc1nnc(NC(=O)c2c(F)cccc2F)s1)NCc1ccco1	2.8	-15.7%	-0.7%	-19.6%	-6.5%	3.0%
O=C(NC1CC(=O)N(c2ccc(F)cc2)C1)c1ccco1 (stereo not drawn)	.	-15.8%	.	-21.9%	.	.
CCOC(=O)c1noc2ncnc(N3CCN(c4ccccc4OC)CC3)c12	.	4.61µM*	.	2.91µM*	.	.
CCN(CC)CC(C)CNC(=O)CN1C(=O)CSc2ccc(S(=O)(=O)N3CCOCC3)cc21 (stereo not drawn)	0.0	7.5%	1.3%	4.7%	2.2%	-0.4%
Cc1nc(N)c(CC(Br)CBr)c(Cl)n1 (stereo not drawn)	0.0	8.2µM*	-1.1%	7.31µM*	17.9%	-0.5%
Cc1nn(C)c(C(=O)Sc2ccccc2)c1[N+](=O)[O-]	-13.2	?	-21.8%	23.1µM*	0.9%	?
C[C@H](NC(=O)c1nc[nH]c1C(=O)N1CCN(c2ccccc2)CC1)C(=O)OCc1ccccc1	-2.9	18.4µM*	-2.2%	?	8.4%	-0.2%
Cn1c(C(=O)N2CCN(c3ccc([N+](=O)[O-])cc3)CC2)cc2c(=O)[nH]c3ccccc3c21	-53.7*	?	-18.7%	11.6µM*	-2.1%	-9.0%
Cc1nnc(N2CCCCC2)c2ccccc12	-5.3	-20.1%	0.9%	?	1.7%	1.2%
O=C(NCCCN1CCOCC1)c1ccc(-n2nc(C(F)(F)F)cc2-c2cccs2)cc1	-86.8*	18.4µM*	?	18.4µM*	-3.9%	23.1µM*
Cc1occc1-c1nnc(SCC(=O)Nc2nc(-c3ccccc3)cs2)o1	26.3	-28.0%	?	?	10.0%	?
Nc1c(C(=O)NCCN2CCOCC2)c2nc3ccccc3nc2n1-c1ccc2c(c1)OCO2	-59.0*	?	?	?	-11.8%	-23.4%
CC(=O)N1c2ccc(S(=O)(=O)NCCC(=O)NCc3ccc(Cl)cc3)cc2CC1C (stereo not drawn)	-0.9	?	-11.7%	14.6µM*	-5.5%	-11.2%
Oc1ccc(C[C@@H](CN2CCCC2CN2C(=S)NC[C@@H]2Cc2ccccc2)N2C[C@H](Cc3ccccc3)N(CC3CCCCC3)C2=S)cc1 (stereo partly drawn)	-8.0	14.6µM*	1.2%	20.6µM*	.	8.0%
COc1ccc(OC)c(C2C3=C(COC3=O)Nc3cc4c(cc32)OCO4)c1 (stereo not drawn)	50.4	0.164µM*	0.651µM*	0.146µM*	-9.4%	0.517µM*
COC(=O)c1ccccc1NC(=O)CSc1c2c(nc3ccc(Cl)cc13)CCCC2	.	?	.	11.6µM*	.	.
O=C(Nc1nnc(S(=O)(=O)N2CCCCC2)s1)c1cccc(Br)c1	7.0	23.1µM*	-3.5%	14.6µM*	9.7%	1.3%
COc1ccc(N2CCN(C(=O)CN3CCN(c4nc(-c5ccc(F)cc5)cs4)CC3)CC2)cc1	-52.2*	5.8µM*	-6.5%	7.31µM*	-0.2%	2.5%
O=C(Nc1nc(-c2ccc(F)cc2)cs1)c1cccnc1	8.0	-16.2%	17.2%	?	.	1.7%
O=C(c1ccc2c(=O)n(CCc3ccccc3)c(=O)[nH]c2c1)N1CCN(C(=O)c2ccco2)CC1	.	12.6µM*	9.7%	11.2µM*	.	21.1%
Cc1cccc(-n2cc(CN3CCN(Cc4nccn4C)CC3)c(-c3cccc(F)c3)n2)c1	?	?	-24.8%	?	5.7%	?
COc1ccc(N(CC(=O)NCc2cccs2)S(=O)(=O)c2ccc(C(C)=O)cc2)cc1	-1.4	0.2%	1.0%	?	.	-4.8%
O=C(NC(=S)N1CCOCC1)c1cc2ccccc2o1	8.6	6.51µM*	-9.4%	11.6µM*	2.8%	9.1%
COc1cccc(CSc2nc3n(n2)C(CC(C)C)C(C(=O)Nc2ccccc2C)=C(C)N3)c1 (stereo not drawn)	.	?	.	-37.7%	.	.
CCOC(=O)[C@]12CCCC=C1N(Cc1ccccc1)C(=O)[C@H](CC(=O)NCc1ccc(C)o1)C2	-23.7	?	-1.4%	?	.	1.7%
Cc1nc2c(Br)cc(Br)cc2c(=O)n1-c1ccccc1NC1OCC(O)C(O)C1O (stereo not drawn)	-12.5	7.31µM*	-2.6%	8.2µM*	-7.0%	-13.7%
